From PubChem BioAssay
Giardia killer: Giardia lamblia killing; activity change, % at 7.66 µM, hits read low; Giardia lamblia trophozoite viability; 340,000 tested, 0.15% active; in the data active = activity change below about -80%; inconclusive = between about -30% and that limit;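 note: parasites exposed to compound for two days anaerobically before the ATP read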
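Viability, read as ATP luminescence: trophozoites at 100 cells/well, compound added, 48 hrs anaerobic at 37 deg C, then 15-30 min room-temperature development before reading.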
DT40 TDP1 CPT: growth inhibition of DT40 Tdp1-/-;hTDP1 cells with camptothecin (screen for TDP1 inhibitors); Potency, µM (doses to about 46.2 µM), without a hit: top-dose activity change, negative = growth inhibition, actives largely listed as inhibitors; chicken DT40 Tdp1-/-;hTDP1 cells + 20 nM CPT, ATP luminescence, 48 h; 420,000 tested, 12% active; note: potency is the fitted concentration of half-maximal effect; nearly all actives have a fitted effect of over 55% in size
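Chicken DT40 Tdp1-/- cells complemented with human TDP1, 400 cells/well, exposed to compounds plus 20 nM camptothecin for at least 48 h at 37 C; viability read as ATP content by CellTiter-Glo luminescence.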
ELG1 DNA repair: inhibitors of ELG1-dependent DNA repair in HEK293T cells | Potency, µM (doses to about 46.1 µM), without a hit: at the highest dose activity change, negative = inhibition, actives largely listed as inhibitors | 330,000 tested, 2.3% active | AID 504467 | HEK293T ELG1-luciferase reporter, luminescence, 16 h; DNA damage induced by 5-fluorouridine; note: potency is the fitted concentration of half-maximal effect; nearly all actives have a fitted effect of over 55% in size
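Cells (2,000 per well) received 5-fluorouridine plus test compound or DMSO and were incubated 16 hr at 37 °C, 5% CO2. Luciferase activity was read by luminescence 30 min after ONE-Glo addition; signal suppression marked inhibition of damage-induced ELG1 function.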
TDP1 block: inhibitors of human tyrosyl-DNA phosphodiesterase TDP1; Q9NUW8; Potency, µM (top dose mostly 130 µM), for inactives: top-dose activity change, negative = inhibition, actives largely listed as inhibitors; AID 485290; recombinant TDP1, AlphaScreen DNA substrate cleavage; 350,000 tested, 0.28% active; note: potency is the fitted concentration of half-maximal effect; nearly all actives have a fitted effect of over 40% in size
Target sequence (Q9NUW8 whole entry, looked up): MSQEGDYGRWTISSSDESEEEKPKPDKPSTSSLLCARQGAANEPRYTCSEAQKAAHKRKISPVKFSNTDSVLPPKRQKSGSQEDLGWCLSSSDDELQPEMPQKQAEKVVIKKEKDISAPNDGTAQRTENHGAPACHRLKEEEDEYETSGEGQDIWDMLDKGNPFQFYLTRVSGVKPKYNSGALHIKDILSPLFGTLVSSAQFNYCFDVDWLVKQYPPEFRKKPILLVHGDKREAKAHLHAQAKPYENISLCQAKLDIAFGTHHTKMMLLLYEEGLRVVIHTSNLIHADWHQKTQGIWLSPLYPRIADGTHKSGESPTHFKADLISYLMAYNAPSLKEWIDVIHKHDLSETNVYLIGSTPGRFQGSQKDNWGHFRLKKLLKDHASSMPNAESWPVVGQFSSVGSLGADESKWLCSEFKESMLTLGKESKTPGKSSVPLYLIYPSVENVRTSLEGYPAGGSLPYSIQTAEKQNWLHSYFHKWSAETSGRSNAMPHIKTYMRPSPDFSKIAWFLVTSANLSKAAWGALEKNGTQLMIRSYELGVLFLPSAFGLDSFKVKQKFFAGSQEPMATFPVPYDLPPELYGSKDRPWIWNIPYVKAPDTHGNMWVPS
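Steps: enzyme plus compound, 15 min RT; add biotin/phosphotyrosine-FITC oligonucleotide (15 nM final), react 5 min; add donor/acceptor beads (10 ug/ml final), 10 min; read AlphaScreen. Tdp1 at 1 nM final.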
IL1B secr inh: blocks inflammasome-driven IL-1 beta release; 360,000 tested, 4.7% active; THP-1 LPS/ATP IL-1B secretion, AlphaLISA, 16 h; active compounds read low; activity change, % at 57.5 µM; in the data active = activity change below about -50%; inconclusive = mostly about -30% to -49%
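Secreted IL-1B measured by AlphaLISA bead assay after 16 h compound exposure of THP-1 cells; compounds (final up to 57.5 uM) added 1 h before LPS (250 ng/mL) and ATP (1.25 mM) stimulation; lower signal means less secretion.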
TDP1 cell noCPT: qHTS for Inhibitors of human tyrosyl-DNA phosphodiesterase 1 (TDP1): qHTS in cells in absence of CPT. DT40 Tdp1-/- hTDP1 cells, no CPT, ATP luminescence, 48 h. Potency, µM (doses to about 46.2 µM), inactives show at the top dose activity change, negative = growth inhibition, most hits filed as inhibitors. 420,000 tested, 15% active; note: potency is the fitted concentration of half-maximal effect; nearly all actives have a fitted effect of over 55% in size
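Chicken DT40 Tdp1-/- cells complemented with human TDP1, screened without camptothecin (DMSO vehicle only), 400 cells/well. Compounds pin-transferred, cells incubated at 37 °C for at least 48 hr. Growth read as ATP-dependent luminescence (CellTiter-Glo, 30 min at RT).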
Numbers without * were called inactive; ? = inconclusive; . = no result shown; [ ] = remark or other dose. This is a sample that favours compounds with a hit; in the whole collection about 19% have one here. Unless noted, calls come from the whole dose curve; as a rule, active = well fitted curve in the direction sought with a large enough effect; inconclusive = small, poorly fitted or top-dose-only effect, or another doubt; inactive = no such curve, though single readings can be large; an effect the other way counts as inactive or inconclusive. % is set by controls: 0 for no effect and ±100 for the full control effect.

SMILES	Giardia killer	DT40 TDP1 CPT	ELG1 DNA repair	TDP1 block	IL1B secr inh	TDP1 cell noCPT
CCN1CCN(c2ccc(S(=O)(=O)N3CCCCC3)cc2NC(=O)COc2ccc(F)cc2Cl)CC1	-24	21µM*	-17%	6%	?	?
CC(C)N(c1ccccc1)c1ccc(NC(=O)[C@@H]2O[C@H](CO)[C@@H](O)[C@H]2O)cc1	.	21µM*	.	.	10	?
OC1(c2cccc(C(F)(F)F)c2)CCN(Cc2nnnn2Cc2ccccc2)CC1	-2	?	?	2%	-70*	?
O=C(CSc1nnc(-c2c[nH]c3ccccc23)o1)N1c2ccccc2CCc2ccccc21	-5	16µM*	?	-2%	-68*	16µM*
O=C(/C=C/c1ccccc1)Nc1cccnc1	-22	-4%	?	.	-6	-22%
C/C(=N\Nc1cc(C)nc(-c2ccccc2)n1)c1cccc([N+](=O)[O-])c1	-19	21µM*	15µM*	-3%	-29	?
CCCn1c(CN(Cc2ccccc2)Cc2ccccc2)nc2c1c(=O)n(C)c(=O)n2C	?	23µM*	?	3%	-15	15µM*
Cc1cccc(NC(=O)c2cc3c([nH]c2=O)CC(c2ccccc2)CC3=O)c1 (stereo not drawn)	.	-29%	.	4%	.	-19%
Cc1ccc(Cl)cc1-n1ncc2c(Nc3cccc(C)c3C)ncnc21	.	16µM*	.	10%	.	16µM*
O=[N+]([O-])c1ccc2c(c1)/C(=N\O)c1ccccc1-2	3	?	-2%	.	-8	?
COC(=O)NC1(C(F)(F)F)C(=O)Nc2c1c(=O)n(C)c(=O)n2C (stereo not drawn)	-10	-4%	14%	-3%	-4	2%
COc1cc(F)c(S(=O)(=O)N2CCN(S(=O)(=O)c3ccc4c(c3)OCCO4)CC2)c(F)c1	.	.	.	1%	.	.
COCCNc1oc(-c2ccc(COc3ccc(OC)cc3)o2)nc1C#N	.	-26%	.	5%	.	?
CCN(CC)c1ccc(NC(=O)C2COc3ccc(OC)cc3C2)c(C)c1 (stereo not drawn)	.	0.58µM*	.	4%	.	1µM*
CCc1cc(=O)oc2cc(C)cc(OCC(=O)N3CCC(C(=O)NC(C)C)(c4ccccc4)CC3)c12	-16	23µM*	?	3%	?	21µM*
COc1ccc(OCCC(=O)OCC(=O)Nc2cccc(S(=O)(=O)N3CCCCC3)c2)cc1	12	?	5%	-3%	-96*	?
C=CCn1cnc2c(nnn2Cc2ccc(F)cc2)c1=O	2	-11%	2%	.	15	-15%
O=C1CCCCN1CCC(=O)N1CCCC(Nc2ccc(F)c(F)c2)C1 (stereo not drawn)	-12	-2%	16%	1%	1	9%
COc1cc(NCCCn2ccc(NC(=O)OCc3ccccc3)nc2=O)cc(OC)c1OC	4	-26%	.	.	-30	-14%
COc1ccc(C)cc1S(=O)(=O)N(CC(=O)N1CCCC1)c1ccccc1	8	7%	-6%	7%	12	-4%
CCc1ccc(S(=O)(=O)Nc2c(NC3CCCCC3)c3ccccc3oc2=O)cc1	12	?	0%	3%	-63*	?
Cc1cccc(-n2ncc3c(Nc4ccc(F)cc4)ncnc32)c1	-24	?	?	3%	?	?
O=C(NC(=S)N1CCc2ccccc21)c1ccccc1	0	21µM*	?	5%	16	18µM*
N#CCCn1c(=O)c(-c2ccc(Cl)cc2)nc2cnc(Oc3ccccc3)nc21	.	17%	.	.	.	17%
O=C(CN1CCCCC1)Nc1nc(-c2ccc(F)c(F)c2)cs1	22	?	?	0%	-10	?
SMILES	Giardia killer	DT40 TDP1 CPT	ELG1 DNA repair	TDP1 block	IL1B secr inh	TDP1 cell noCPT
COC(=O)C/C=C\[C@@H](C)[C@@H](/C=N\OC[C@@H](C)[C@H](OCc1ccccc1)C(C)C)OC	.	.	.	-1%[21 µM]	.	.
COc1ccc(-c2noc(CN(C(C)C)S(=O)(=O)c3ccc(Br)cc3)n2)cc1	.	?	.	2%	.	23µM*
CCCCc1cc(=O)oc2cc(OCc3nn[nH]n3)ccc12	-6	1%	-2%	7%	-8	2%
COc1ccc(OC)c(-c2cc(C(=O)N3CCN(c4ccccc4)CC3)no2)c1	3	?	-16%	7%	49	21µM*
CCOC(=O)C(=O)NN=C(c1ccccc1)c1ccccc1	3	-12%	-13%	7%	7	-10%
CC(=O)NC(NC(=S)Nc1cccc(Br)c1)C(Cl)(Cl)Cl (stereo not drawn)	-17	?	?	.	-60*	?
CC1=C/C(=N\OS(=O)(=O)c2ccccc2)C(C(C)C)=CC1=O	14	1.6µM*	?	12%	-95*	2.3µM*
Cc1ccccc1-n1ncc2c1CC(C)(C)CC2NC(=O)CSc1ccncc1 (stereo not drawn)	0	?	-7%	4%	-9	16µM*
CCOc1ccc(NC(=S)NNc2ccnc3cc(Cl)ccc23)cc1	-1	?	23µM*	5%	-89*	13µM*
COCc1cccc(-c2csc(C(NC(C)=O)c3ccccc3)n2)c1 (stereo not drawn)	.	-24%	.	.	5	-16%
COc1ccc2cc3c(N)nn(C(=O)C4CCC(C(C)(C)C)CC4)c3nc2c1 (stereo not drawn)	3	9.2µM*	1.8µM*	5%	-86*	18µM*
CCCCOC(=O)C1C2CCC(O2)C1C(=O)OCC (stereo not drawn)	15	8%	.	.	24	3%
O=C1c2c(-c3ccc(Br)cc3)noc2CCN1Cc1cn(-c2ccc(Cl)cc2)nn1	.	?	.	.	-24	?
COc1ccc(-c2noc(N3CCN(c4cccc(C)c4C)CC3)n2)cc1OC	.	18µM*	.	5%	.	7.3µM*
Cc1cccc2sc(N(Cc3cccnc3)C(=O)CCS(=O)(=O)c3ccccc3)nc12	.	2.9µM*	.	3%	.	3.3µM*
Cc1ccc(C(=O)N2CCN(c3ccc4c(c3)C3CC4CCN3C(=O)OCc3ccccc3)CC2)cc1 (stereo not drawn)	.	16µM*	.	.	-4	15µM*
Cc1cc(C)c(NC(=O)CSc2ncc3c(n2)-c2cc(Cl)ccc2N(C)S3(=O)=O)c(C)c1	.	0.16µM*	.	3%	.	0.046µM*
COc1ccc(N2CC(O)(c3ccc(OC(F)F)cc3)[N+]3=C2CCCC3)cc1 (stereo not drawn)	-17	16µM*	5%	4%	-54*	?
O=C(CSc1ncn[nH]1)Nc1ccc2c(c1)CCC2	6	-17%	15%	1%	0	-18%
Cc1[nH]c(C)c2c(=O)n(Cc3ccc(Cl)cc3)ncc12	9	-1%	?	5%	-9	2%
COc1cccc(CNC(=O)c2c(OC)cc(=O)n3c2CCN(C(=O)C2=C(C)OCCO2)CC3)c1	.	7%	.	.	.	-4%
Cc1cccc(N2CCN(C(=O)Cn3nc(C)c4sc5ccccc5c4c3=O)CC2)c1C	.	-2%	.	11%	.	4%
